Eight compounds from PubChem BioAssay (Tox21) can be followed below.

Values joined by “and” are separate entries in the source; they are usually repeats but may differ in a detail not shown here. Equal values may be shown once. Records with an inconclusive call do not appear. A structure can be active in one record and inactive in another. Active and inactive are the calls of the source. Unless noted, calls come from the whole dose curve; as a rule, active = well fitted curve in the direction sought with a large enough effect in the repeat runs; inconclusive = weak or mixed curves; inactive = no such curve, though single readings can be large; an effect the other way counts as inactive or inconclusive.

Assay [1] is described as follows: qHTS assay to identify small molecule antagonists of the thyroid receptor (TR) signaling pathway - cell viability counter screen (AID 743064). Note: nearly all actives have a fitted effect of over 50% in size. Note: potency is the fitted concentration of half-maximal effect. An outline of the steps: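 Fluorescence from CellTiter-Fluor, added after 23.5 h exposure at 37 °C, reported viability of GH3.TRE-Luc cells co-treated with compound and 1 nM T3. Measured in the same wells as the luciferase TR readout.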
On the technique in general: In qHTS, concentration-response curves come from the screen itself.

Assay [2] is described as follows: qHTS assay to identify small molecule antagonists of the thyroid receptor (TR) signaling pathway (AID 743065). Note: nearly all actives have a fitted effect of over 55% in size. Note: potency is the fitted concentration of half-maximal effect. An outline of the steps:
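Antagonism measured as loss of luciferase signal in GH3 cells stably carrying a TRE-luciferase reporter, co-treated with compound and T3 (1 nM final) for 23.5 h at 37 C. Viability was read in the same well by CellTiter-Fluor.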

Assay [3] relates to thyroid hormone receptor (rat, GH3 cells). The assay is described as follows: qHTS assay to identify small molecule agonists of the thyroid receptor (TR) signaling pathway (AID 743066; calls by dose curve).
The nature of assay [4]: qHTS assay to identify small molecule antagonists of the estrogen receptor alpha (ER-alpha) signaling pathway - cell viability counter screen (AID 743074; calls by dose curve;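 note: HEK293 cells carrying ER-alpha-UAS-bla reporter stimulated with 17beta-estradiol; nearly all actives have a fitted effect of over 45% in size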).
Assay [5] can be described thus: qHTS assay to identify small molecule antagonists of the estrogen receptor alpha (ER-alpha) signaling pathway using the BG1 cell line - cell viability counter screen (AID 743081).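 Note: compound given together with 17beta-estradiol as the ER stimulus; nearly all actives have a fitted effect of over 45% in size.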 Note: potency is the fitted concentration of half-maximal effect.
Assay [6] has as its target Aromatase (Homo sapiens) (UniProt P11511). The assay is described as follows: qHTS assay to identify aromatase inhibitors (AID 743083). Note: nearly all actives have a fitted effect of over 55% in size. Note: potency is the fitted concentration of half-maximal effect.
A short description of assay [7]: qHTS assay to identify aromatase inhibitors - cell viability counter screen (AID 743084).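 Note: cells stimulated with testosterone during compound exposure; nearly all actives have a fitted effect of over 55% in size.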 Note: potency is the fitted concentration of half-maximal effect.
The target in assay [8] is Aryl hydrocarbon receptor (Homo sapiens) (UniProt P35869). Nature of the assay: qHTS assay to identify small molecule that activate the aryl hydrocarbon receptor (AhR) signaling pathway (AID 743085).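 Note: HG2L7.5c1 human HepG2 liver cells with stably integrated DRE-driven firefly reporter; series mostly up to about 70 µM; nearly all actives have a fitted effect of over 15% in size.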 In outline: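 Cell line HG2L7.5c1 (human hepatoma, 20× DRE-luc). Plated, 5 h 37C, compound/DMSO added, 24 h 37C. CellTiter-Fluor 30 min 37C → fluorescence; then ONE-Glo 30 min RT → luminescence.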

The nature of assay [9]: qHTS assay to identify small molecule that activate the aryl hydrocarbon receptor (AhR) signaling pathway - cell viability counter screen (AID 743086). Note: nearly all actives have a fitted effect of over 45% in size. Note: potency is the fitted concentration of half-maximal effect. In outline: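 Cytotoxicity counter screen: CellTiter-Fluor signal (30 min, 37 C) in 4000 HepG2 cells/well carrying the DRE-luciferase reporter, following 24 h compound exposure at 37 C.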
Assay [10] has as its target Peroxisome proliferator-activated receptor gamma (Homo sapiens) (UniProt P37231). The assay is described as follows: qHTS assay to identify small molecule agonists of the peroxisome proliferator-activated receptor gamma (PPARg) signaling pathway (AID 743094; active = well fitted activation curve with a large enough effect in the signal ratio in the repeat runs, not every such curve was filed as active; the % refers to the signal ratio). An outline of the steps:
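GeneBLAzer PPARg UAS-bla HEK293H cells carrying a stably integrated beta-lactamase reporter were pre-incubated 5 h at 37C, then exposed to compounds in DMSO for 17 h at 37C; LiveBLAzer B/G FRET substrate was added for 1 h at room temperature and fluorescence read.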

Assay [11] has the same target. Nature of the assay: qHTS assay to identify small molecule antagonists of the peroxisome proliferator-activated receptor gamma (PPARg) signaling pathway (AID 743191; calls by dose curve; note: series mostly up to about 63 µM; nearly all actives have a fitted effect of over 30% in size). An outline of the steps:
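Beta-lactamase reporter under UAS control in HEK293H PPARg-bla cells; compound treatment 17 h at 37C. Read-out: fluorescence intensity after 1 h room-temperature incubation with LiveBLAzer B/G FRET substrate.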

Assay [12] is described as follows: qHTS assay to identify small molecule antagonists of the peroxisome proliferator-activated receptor gamma (PPARg) signaling pathway - cell viability counter screen (AID 743194). Note: nearly all actives have a fitted effect of over 55% in size. An outline of the steps: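 Viability was measured as CellTiter-Glo luminescence in GeneBLAzer PPARg UAS-bla HEK293H cells. These cells had been exposed 17 h at 37 C to compounds together with rosiglitazone at 50 nM final, with the beta-lactamase readout taken in the same wells.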

Assay [13] in a line: qHTS assay for small molecule agonists of the antioxidant response element (ARE) signaling pathway (AID 743202; active = well fitted activation curve with a large enough effect in the signal ratio in the repeat runs, not every such curve was filed as active; the % refers to the signal ratio). In outline:
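An ARE-responsive beta-lactamase gene stably integrated in HepG2 cells serves as reporter. After 5 h plating and 16 h compound incubation at 37 C, fluorescence of the B/G FRET substrate was measured.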

Assay [14] can be described thus: qHTS assay for small molecule agonists of the antioxidant response element (ARE) signaling pathway - cell viability counter screen (AID 743203; calls by dose curve; note: nearly all actives have a fitted effect of over 55% in size). An outline of the steps: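 CellSensor ARE-bla HepG2 cells, 2,000 per well, rested 5 hrs at 37C/5% CO2, then exposed to compound in DMSO for 16 hrs; viability read as CellTiter-Glo luminescence after 30 min at room temperature, in the reporter wells.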

The nature of assay [15]: qHTS assay for small molecule activators of the heat shock response signaling pathway - cell viability counter screen (AID 743209). Note: nearly all actives have a fitted effect of over 50% in size. An outline of the steps: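 CellSensor HSE-bla HeLa cells, plated overnight at 37 C/5% CO2, were exposed to compounds in DMSO for 5 h at 37 C. Viability was then read in the same wells by CellTiter-Glo luminescence after 30 min at room temperature.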

A short description of assay [16]: qHTS assay for small molecule activators of the heat shock response signaling pathway (AID 743210; active = well fitted activation curve with a large enough effect in the signal ratio in the repeat runs, with a control signal flat, not every such curve was filed as active; the % refers to the signal ratio;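 note: HeLa cells with beta-lactamase reporter driven by heat shock elements; series mostly up to about 63 µM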). In outline:
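In HSE-bla HeLa cells, 5 h compound incubation (37 C) precedes addition of LiveBLAzer B/G substrate; after 2.5 h at room temperature, fluorescence intensity indicates reporter induction.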

For assay [17], the target named is Estrogen receptor (Homo sapiens) (UniProt P03372). Nature of the assay: qHTS assay to identify small molecule agonists of the estrogen receptor alpha (ER-alpha) signaling pathway (AID 743075; calls by dose curve; note: potency is the fitted concentration of half-maximal effect).
Assay [18] has the same target. Nature of the assay: qHTS assay to identify small molecule agonists of the estrogen receptor alpha (ER-alpha) signaling pathway using the BG1 cell line (AID 743079). Note: nearly all actives have a fitted effect of over 20% in size. Note: potency is the fitted concentration of half-maximal effect.
Assay [19] shares this target. Nature of the assay: qHTS assay to identify small molecule antagonists of the estrogen receptor alpha (ER-alpha) signaling pathway (AID 743069; active = well fitted curve in the direction sought with a large enough effect in the signal ratio in the repeat runs, not every such curve was filed as active; the % refers to the signal ratio). An outline of the steps:
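Compound effects are measured against 17beta-estradiol stimulation in HEK293 cells with a UAS-controlled beta-lactamase reporter for ER-alpha. Exposure lasts 18 hr at 37C; LiveBLAzer B/G FRET substrate follows for 2 hr at room temperature.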

A short description of assay [20]: qHTS assay to identify small molecule antagonists of the estrogen receptor alpha (ER-alpha) signaling pathway using the BG1 cell line (AID 743080; calls by dose curve;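 note: BG1 cells stimulated with 17beta-estradiol alongside compound; series mostly up to about 70 µM; nearly all actives have a fitted effect of over 25% in size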). In outline:
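Luminescence from a 4×ERE-luciferase reporter in BG1-Luc-4E2 cells served as read-out. Cells, pre-cultured 5 days in stripped-serum phenol-red-free medium, were exposed to compound with 17beta-estradiol co-stimulation for 21.5 h at 37 C.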

Chain of Estrogen receptor (Homo sapiens) (P03372 whole entry, looked up): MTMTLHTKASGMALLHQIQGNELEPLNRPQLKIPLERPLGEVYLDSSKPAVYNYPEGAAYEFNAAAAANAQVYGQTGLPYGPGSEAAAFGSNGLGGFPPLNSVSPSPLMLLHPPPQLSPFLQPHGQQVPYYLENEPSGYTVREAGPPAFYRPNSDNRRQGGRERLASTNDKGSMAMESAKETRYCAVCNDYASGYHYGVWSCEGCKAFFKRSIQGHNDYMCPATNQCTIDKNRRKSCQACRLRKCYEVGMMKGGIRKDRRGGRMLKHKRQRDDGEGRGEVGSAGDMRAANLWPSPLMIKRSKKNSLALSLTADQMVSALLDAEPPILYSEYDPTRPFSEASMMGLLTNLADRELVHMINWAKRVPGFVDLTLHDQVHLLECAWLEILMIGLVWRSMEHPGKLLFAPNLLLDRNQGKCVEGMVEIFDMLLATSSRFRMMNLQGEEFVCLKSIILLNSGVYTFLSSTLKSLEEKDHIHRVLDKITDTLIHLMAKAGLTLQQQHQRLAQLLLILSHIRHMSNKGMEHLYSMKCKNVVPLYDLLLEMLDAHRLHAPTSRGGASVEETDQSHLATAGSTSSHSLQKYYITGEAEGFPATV
Chain of Aryl hydrocarbon receptor (Homo sapiens) (P35869 whole entry, looked up): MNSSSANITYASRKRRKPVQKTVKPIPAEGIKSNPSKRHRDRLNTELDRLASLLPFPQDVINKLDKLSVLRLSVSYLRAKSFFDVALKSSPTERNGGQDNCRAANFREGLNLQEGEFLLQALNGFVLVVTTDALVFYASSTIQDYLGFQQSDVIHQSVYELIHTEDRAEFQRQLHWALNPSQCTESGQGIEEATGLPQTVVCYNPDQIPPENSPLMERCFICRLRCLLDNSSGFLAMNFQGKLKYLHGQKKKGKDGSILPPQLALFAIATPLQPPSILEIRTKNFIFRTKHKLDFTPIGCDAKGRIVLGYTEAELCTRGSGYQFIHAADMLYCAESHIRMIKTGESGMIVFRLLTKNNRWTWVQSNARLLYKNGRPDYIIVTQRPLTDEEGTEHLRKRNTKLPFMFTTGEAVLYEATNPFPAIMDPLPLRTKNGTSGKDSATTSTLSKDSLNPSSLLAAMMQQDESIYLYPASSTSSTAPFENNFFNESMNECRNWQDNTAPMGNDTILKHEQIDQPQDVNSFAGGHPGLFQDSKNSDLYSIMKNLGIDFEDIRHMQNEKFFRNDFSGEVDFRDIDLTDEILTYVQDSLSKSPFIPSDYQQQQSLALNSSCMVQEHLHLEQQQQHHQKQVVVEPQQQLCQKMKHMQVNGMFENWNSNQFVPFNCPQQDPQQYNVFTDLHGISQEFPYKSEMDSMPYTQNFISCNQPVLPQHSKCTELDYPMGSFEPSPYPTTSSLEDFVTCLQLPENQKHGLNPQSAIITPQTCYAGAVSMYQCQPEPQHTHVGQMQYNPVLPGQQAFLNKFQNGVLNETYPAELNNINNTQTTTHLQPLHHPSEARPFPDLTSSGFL
Chain of Aromatase (Homo sapiens) (P11511 whole entry, looked up): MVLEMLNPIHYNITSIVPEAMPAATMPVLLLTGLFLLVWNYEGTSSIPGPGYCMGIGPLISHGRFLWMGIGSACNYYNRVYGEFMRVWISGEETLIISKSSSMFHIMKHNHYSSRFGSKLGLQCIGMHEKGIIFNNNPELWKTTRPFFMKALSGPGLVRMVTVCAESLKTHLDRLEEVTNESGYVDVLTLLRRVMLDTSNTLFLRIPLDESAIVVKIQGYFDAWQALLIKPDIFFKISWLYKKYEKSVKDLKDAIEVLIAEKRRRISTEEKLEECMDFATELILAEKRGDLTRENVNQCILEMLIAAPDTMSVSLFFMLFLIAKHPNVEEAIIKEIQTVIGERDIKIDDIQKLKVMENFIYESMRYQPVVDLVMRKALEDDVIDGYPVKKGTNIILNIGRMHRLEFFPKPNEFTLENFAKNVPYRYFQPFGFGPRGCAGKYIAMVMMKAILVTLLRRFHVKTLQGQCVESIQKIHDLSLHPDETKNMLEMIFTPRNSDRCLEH
Chain of Peroxisome proliferator-activated receptor gamma (Homo sapiens) (P37231 whole entry, looked up): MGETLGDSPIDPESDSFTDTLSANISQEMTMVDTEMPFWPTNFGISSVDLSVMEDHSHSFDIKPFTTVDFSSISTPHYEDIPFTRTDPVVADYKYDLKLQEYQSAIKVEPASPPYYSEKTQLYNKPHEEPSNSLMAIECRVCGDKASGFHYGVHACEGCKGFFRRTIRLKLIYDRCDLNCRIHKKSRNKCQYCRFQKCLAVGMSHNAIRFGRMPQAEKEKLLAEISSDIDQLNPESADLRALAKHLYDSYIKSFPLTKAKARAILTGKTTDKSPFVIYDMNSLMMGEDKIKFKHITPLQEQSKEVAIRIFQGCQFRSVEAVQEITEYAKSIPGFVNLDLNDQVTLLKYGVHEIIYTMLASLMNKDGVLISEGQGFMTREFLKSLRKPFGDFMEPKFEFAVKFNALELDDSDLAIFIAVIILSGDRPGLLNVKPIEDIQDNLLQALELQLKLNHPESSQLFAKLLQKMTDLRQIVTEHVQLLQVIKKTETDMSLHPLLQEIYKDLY

Consider `CCCCC/C(C=O)=C\c1ccccc1`, for which the Potency entry in assay [1] was “inactive and 61.2 µM (active)”. Also, the Potency entry in [2], in assay [5], in assay [6], in [7], in assay [8] and in [9] was “inactive” throughout. In addition, the Potency entry in assay [10], in [11], in [12], in [13] and in [14] was “inactive” throughout. Also, the call in assay [3], in [4], in assay [15] and in assay [16] was inactive.

Take `COc1ccc(C(=O)c2ccccc2)c(O)c1`: the Potency entry in assay [1], in assay [2], in assay [5], in [6], in assay [7] and in assay [9] was “inactive” in each case. The Potency result in assay [10], in assay [11], in assay [12], in assay [13] and in assay [14] was “inactive” throughout. Further, the call in [3], in assay [4], in assay [15] and in [16] was inactive. Moreover, the Potency in assay [17] was 27.1 µM [fluorescent] (active) and 55 µM [activator] (active); in assay [18] it was 23.7 µM (active) and 60.1 µM (active) and 34.4 µM (active).

`CC(O)COc1ccccc1` (centres undefined): the Potency entry in [1], in assay [2], in assay [5], in [6], in assay [7] and in assay [8] was “inactive” throughout. Further, the Potency result in assay [9], in assay [10], in assay [11], in assay [12], in assay [13] and in [14] was “inactive” throughout. The compound was classed as inactive in assay [3], in [4], in assay [15] and in [16].

Regarding `COC(=O)C1CCC(C(=O)OC)CC1` (centres undefined), the Potency result in assay [1], in [2], in [19], in assay [17], in assay [18] and in [20] was “inactive” in each case. For the same compound, the Potency entry in assay [5], in assay [6], in assay [7], in assay [9], in [10] and in assay [11] was “inactive” each time. Further, the Potency result in assay [12] and in assay [14] was “inactive” each time. The result in [3], in assay [4], in assay [15] and in [16] was inactive.

Regarding `Cn1cnc2c1c(=O)[nH]c(=O)n2C`, the Potency entry in assay [1], in assay [2], in assay [5], in [6], in [7] and in assay [9] was “inactive” throughout. The Potency result in assay [10], in assay [11], in [12], in assay [13] and in assay [14] was “inactive” each time. The compound was classed as inactive in assay [3], in [4], in assay [15] and in assay [16].

With `NC(=O)c1ccc([N+](=O)[O-])cc1Cl`, the Potency result in [1], in assay [2], in assay [5], in assay [6], in assay [7] and in [9] was “inactive” in each case. Also, the Potency result in [10], in assay [11], in assay [12], in [13] and in assay [14] was “inactive” in each case. Besides, the compound was called inactive in [3], in [4], in assay [15] and in assay [16].

For the compound `C[C@]12CC[C@@H]3c4ccc(O)cc4C[C@@H](CCCCCCCCCS(=O)CCCC(F)(F)C(F)(F)F)[C@H]3[C@@H]1CC[C@@H]2O` (some centres undefined), the Potency in assay [2] was 4.2 nM (active) and 0.7 nM (active); in assay [6], 59.6 nM (active) and 15.3 nM (active). Moreover, the compound was called inactive in [3], in assay [4], in assay [15] and in assay [16]. Further, the Potency result in [5], in [7], in [8], in assay [9], in assay [10] and in assay [11] was “inactive” throughout. The Potency entry in assay [12] and in assay [14] was “inactive” each time.

For the compound `CO[C@H]1C=CO[C@@]2(C)Oc3c(C)c(O)c4c(O)c(c(/C=N/N5CCN(C)CC5)c(O)c4c3C2=O)NC(=O)/C(C)=C\C=C[C@H](C)[C@H](O)[C@@H](C)[C@@H](O)[C@@H](C)[C@H](OC(C)=O)[C@@H]1C`, the Potency was 26.6 µM (active) and 34.8 µM (active) in assay [1]; 23.7 µM (active) and 34.8 µM (active) in assay [5]; 23.7 µM (active) and 15.4 µM (active) and 15.5 µM (active) in assay [7]; 29.8 µM (active) and 27.4 µM (active) and 15.5 µM (active) in [9]. The Potency entry in assay [2], in [6], in assay [10], in assay [12] and in assay [14] was “inactive” in each case. Besides, the call in [3], in assay [4], in assay [15] and in assay [16] was inactive.
